Structures are written as SMILES. Where “and” joins values, the source holds several entries; their conditions need not be identical. Equal entries are not always repeated. About 5,500 (1.6%) of roughly 350,000 compounds were called active.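 Rule for the calls: active = significant combined selectivity score with lowered wild-type GFP, culture density cut under 30%, mutant RFP and density less affected; inactive = any of these conditions unmet.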 This excerpt belongs to a sample that is enriched for actives.

This assay in a line: GFP drop in mixed WT/humanized-ribosome E. coli culture – GFP/RFP fluorescence, OD600, single point, bacterial rRNA inhibitor project, primary screen (AID 720706). To be noted: E. coli WT GFP vs humanized-ribosome RFP mutants, 24 h; GFP signal change (wild-type ribosome): stronger effect = lower value, DMSO median 0, no signal -100; OD600 change: measured here: OD600 growth, DMSO median 0, no signal -100; RFP signal change: measured here: RFP humanized mutant strains, DMSO median 0, no signal -100, concentration not given here.
In the case of `Cc1ccc(SC(C)C(=O)NCc2ccc(F)cc2)cc1` (stereo unspecified), the GFP signal change (wild-type ribosome) is 7.25% (inactive), the OD600 change is 3.19% and the RFP signal change was -0.85%.

Turning to `Cc1cc(C)n2nc(C(=O)N3CCN(Cc4ccc5c(c4)OCO5)CC3)nc2n1`, the GFP signal change (wild-type ribosome) is 6.71% (inactive), the OD600 change was 4.13% and the RFP signal change is -0.674%.

For `Cc1[nH]n(C)c(=O)c1C(=O)c1c(-c2c(Cl)cccc2Cl)noc1C`, the GFP signal change (wild-type ribosome) was 23.4% (inactive), the OD600 change is 10.3% and the RFP signal change was 1.84%.

Take `Cc1ccc(C(=O)C[n+]2cc(-c3ccccc3)n3c2CCCCC3)cc1`: the GFP signal change (wild-type ribosome) is -44.5% (inactive), the OD600 change was found to be -43.4% and the RFP signal change is 50.7%.

For the compound `C/C=C/c1ccc(C2[C@H]3CNC[C@@H]2N3Cc2cccc(OC)c2)cc1` (stereo partly specified), the GFP signal change (wild-type ribosome) is -0.328% (inactive) and 2.3% (inactive); the OD600 change is 8.38% and 9.5%; the RFP signal change is 6.71% and 2.48%.

With `CO[C@H]1CC[C@@H]2CCOc3c(C#N)cccc3C(=O)N(C)C[C@H](C)C(=O)N(C)C[C@H]1O2`, the GFP signal change (wild-type ribosome) was 3.92% (inactive), the OD600 change was -1.31% and the RFP signal change came out at -1.65%.

For `CC(C)(C)[S@@](=O)N1Cc2cc(C(=O)O)nc(-c3cccc(-c4cccc(F)c4)c3)c2[C@H]1CCO`, the GFP signal change (wild-type ribosome) is 4.83% (inactive), the OD600 change is 5.04% and the RFP signal change was 0.24%.

As to `COC(=O)c1c(C(=O)OC)c2n(c1C)CCS2`, the GFP signal change (wild-type ribosome) was -22.3% (active), the OD600 change was -9.31% and the RFP signal change was -5.79%.

In the case of `CC(C)NC(=O)N(C)C[C@H]1OCCCC[C@H](C)Oc2ccc(NC(=O)CCCN(C)C)cc2C(=O)N([C@@H](C)CO)C[C@H]1C`, the GFP signal change (wild-type ribosome) was 3.73% (inactive), the OD600 change came to 6.52% and the RFP signal change was -0.182%.

With `CN(C)C(=O)c1coc2nc3ccccc3nc12`, the GFP signal change (wild-type ribosome) is 12.4% (inactive), the OD600 change is 6.11% and the RFP signal change was -0.0205%.

Take `Cc1cccc(CSc2nc3c(c(=O)n2C)SCC3)c1`: the GFP signal change (wild-type ribosome) is -33.5% (active), the OD600 change was -21% and the RFP signal change was -2.49%.

For the compound `CCCn1c(=S)[nH]c2ccc(C(F)(F)F)cc21`, the GFP signal change (wild-type ribosome) was -39% (active), the OD600 change was -18.3% and the RFP signal change was -4.67%.

Take `CCN(CC)CCN(C(=O)c1ccc(N2C(=O)CCC2=O)cc1)c1nc2cc3c(cc2s1)OCO3`: the GFP signal change (wild-type ribosome) is 4.92% (inactive), the OD600 change turned out to be -10.9% and the RFP signal change was -4.79%.

Regarding `CS(=O)(=O)N(CC(=O)N/N=C/c1ccccn1)c1ccc(Oc2ccccc2)cc1`, the GFP signal change (wild-type ribosome) is -25.9% (active), the OD600 change is -12.1% and the RFP signal change was -0.663%.

As to `CCC(=O)N1C[C@@H](C)[C@H](OC)CN(C)C(=O)c2ccc(NC(=O)c3cc(C)on3)cc2OC[C@H]1C`, the GFP signal change (wild-type ribosome) is 0.768% (inactive), the OD600 change was 1.75% and the RFP signal change stood at -1.23%.

Consider `C=CCc1c(C)nc2cc(-c3ccccc3)[nH]n2c1=O`, for which the GFP signal change (wild-type ribosome) was -6.23% (inactive), the OD600 change was -4.26% and the RFP signal change stood at -2.25%.

Turning to `Cn1c(CNC(=O)c2ccco2)nnc1SCC(=O)N1CCN(c2ccccc2)CC1`, the GFP signal change (wild-type ribosome) is 4.73% (inactive), the OD600 change is 14.2% and the RFP signal change stood at -0.921%.

The values are drawn from PubChem BioAssay AID720706 (Broad Institute, 2013).
